The target in test [1] is Alpha-galactosidase A (Homo sapiens) (UniProt P06280). Kind of test: Counterscreen for Glucocerebrosidase Inhibitors: qHTS Assay for Human alpha-Galactosidase at pH 4.5 (AID 992). Particulars: purified enzyme, fluorogenic substrate; series mostly up to 76.9 µM. The method in brief: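 Human enzyme (2 nM) with 80 uM 4-methylumbelliferyl alpha-D-galactopyranoside in 50 mM citric acid, 0.005% Tween-20, pH 4.5, 20 min at room temperature. Compounds 0.7 nM–77 uM; fluorescence Ex 365/Em 440 after pH 10 stop; AC50 from Hill fits.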
For orientation: The purpose of a counterscreen is to sort out artefacts and off-target activity.

Test [2] in a line: Cell Viability - LYMP2-017 (AID 972). Note: nearly all actives have a fitted effect of over 55% in size. Particulars: LYMP2-017 lymphoblastoid cell viability; series mostly up to 92.2 µM. In a few lines:
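LYMP2-017 human lymphoblastoid cells (2500/well) settled 5 hr at 37 C, then exposed to compound 24 hr at 37 C in complete medium. Viability taken as intracellular ATP by CellTiter-Glo luminescence after 30 min at RT; AC50 from Hill fits.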

Test [3] in a line: Cell Viability - LYMP2-019 (AID 973). Note: nearly all actives have a fitted effect of over 55% in size. The settings on record: LYMP2-019 lymphoblastoid cell line viability; series mostly up to 92.2 µM. The method in brief:
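Human lymphoblastoid LYMP2-019 cells (2500/well) preincubated 5 h at 37 C, then treated 24 h at 37 C in complete medium. Viability by CellTiter-Glo ATP luminescence after 30 min at room temperature; AC50 from Hill fits.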

The nature of test [4]: Cell Viability - LYMP2-021 (AID 974).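 Note: compound exposure lasts 24 hours at 37 °C; nearly all actives have a fitted effect of over 55% in size.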 The settings on record: LYMP2-021 lymphoblastoid cells viability; series mostly up to 92.2 µM. The method in brief:
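Human lymphoblastoid LYMP2-021 cells, 2500/well in complete medium, treated 24 hours at 37 C. Intracellular ATP by CellTiter-Glo luminescence (30 min, RT); AC50 from Hill fits of concentration-response.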

Test [5] in a line: Cell Viability - LYMP2-023 (AID 975).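 Note: cellular ATP measured by luciferase luminescence as viability proxy; nearly all actives have a fitted effect of over 55% in size.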 The settings on record: LYMP2-023 lymphoblastoid cell viability; series mostly up to 92.2 µM. The method in brief:
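LYMP2-023 human lymphoblastoid cells, 2500/well, preincubated 5 hr at 37 C, then compound-treated 24 hr at 37 C in complete medium. CellTiter-Glo luminescence (ATP) after 30 min at room temperature; AC50 from Hill-equation fits; tetraoctylammonium bromide positive control.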

Test [6] is described as follows: Cell Viability - LYMP2-025 (AID 976). Particulars: LYMP2-025 lymphoblastoid cell viability; series mostly up to 92.2 µM. The method in brief: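 Human lymphoblastoid LYMP2-025 cells, 2500/well, exposed 24 h at 37 C in complete medium in 1536-well qHTS. Viability as cellular ATP by CellTiter-Glo luminescence; AC50 from Hill fits of concentration-response data.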
A short description of test [7]: Cell Viability - LYMP2-002 (AID 977). The settings on record: LYMP2-002 lymphoblastoid cell viability, qHTS; series mostly up to 92.2 µM. In a few lines: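 Luminescent ATP readout (CellTiter-Glo, 30 min room temperature) after 24 h compound exposure at 37 C of a human lymphoblastoid line, 2500 cells/well. AC50 values derived by standard Hill fitting of qHTS concentration-response data.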

Test [8] is described as follows: Cell Viability - LYMP2-006 (AID 978). Note: nearly all actives have a fitted effect of over 60% in size. The settings on record: LYMP2-006 lymphoblastoid cell viability, qHTS; series mostly up to 92.2 µM. The method in brief:
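Human lymphoblastoid cells (LYMP2-006), 2500/well in complete medium, were treated with compound for 24 hr at 37 C. Cellular ATP was read by CellTiter-Glo luminescence after 30 min, and AC50 values came from Hill-equation fits of concentration-response data.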
In general terms: Quantitative high-throughput screening tests each substance at several concentrations.

Test [9] can be described thus: Cell Viability - LYMP2-007 (AID 979).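 Note: cells exposed to compound for 24 h before reading; nearly all actives have a fitted effect of over 60% in size.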 Particulars: LYMP2-007 lymphoblastoid cell viability; series mostly up to 92.2 µM. The method in brief:
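Human lymphoblastoid LYMP2-007 cells (2500/well) preincubated 5 h at 37 C, then treated 24 h at 37 C in complete medium. Viability by CellTiter-Glo ATP luminescence after 30 min at room temperature; AC50 from Hill fits.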

The nature of test [10]: Cell Viability - LYMP2-008 (AID 980). Note: nearly all actives have a fitted effect of over 60% in size. The settings on record: LYMP2-008 lymphoblastoid cell viability, qHTS; series mostly up to 92.2 µM. The method in brief:
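LYMP2-008 lymphoblastoid cells (2500/well) plated 5 h, then treated 24 h at 37 C in complete medium. Viability read as intracellular ATP by CellTiter-Glo luminescence after 30 min at room temperature; AC50 from Hill fits.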

Test [11] in a line: Cell Viability - LYMP2-010 (AID 981). Note: nearly all actives have a fitted effect of over 55% in size. The settings on record: LYMP2-010 lymphoblastoid cell viability, qHTS; series mostly up to 92.2 µM. The method in brief: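 Human lymphoblastoid LYMP2-010 cells (2500/well) treated 24 h at 37 C in complete medium; viability read as intracellular ATP by CellTiter-Glo luminescence. AC50 from Hill fits of concentration-response data; tetraoctylammonium bromide positive control.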

A short description of test [12]: Cell Viability - LYMP2-012 (AID 982). Particulars: LYMP2-012 lymphoblastoid cell viability qHTS; series mostly up to 92.2 µM.
Test [13] is described as follows: Cell Viability - LYMP2-014 (AID 983). Note: nearly all actives have a fitted effect of over 50% in size. The settings on record: LYMP2-014 lymphoblastoid cells, viability qHTS; series mostly up to 92.2 µM. In a few lines:
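LYMP2-014 human lymphoblastoid cells, 2500/well, treated 24 h at 37 C in complete medium; viability by CellTiter-Glo ATP luminescence after 30 min at room temperature. AC50 from Hill fits of qHTS concentration-response; tetraoctylammonium bromide positive control.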

The nature of test [14]: Cell Viability - LYMP2-016 (AID 984). Note: nearly all actives have a fitted effect of over 55% in size. Particulars: LYMP2-016 lymphoblastoid cell viability, qHTS; series mostly up to 92.2 µM. In a few lines:
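Human lymphoblastoid LYMP2-016 cells, 2500 per well, treated with compounds for 24 h at 37 C. Viability read as intracellular ATP by CellTiter-Glo luminescence after 30 min at room temperature; AC50 from Hill fits of concentration-response.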

Test [15] in a line: Cell Viability - LYMP2-018 (AID 985).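 Note: compound exposure lasted 24 hr at 37 °C; nearly all actives have a fitted effect of over 50% in size.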 The settings on record: LYMP2-018 lymphoblastoid cells, viability (qHTS); series mostly up to 92.2 µM. The method in brief: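 Human lymphoblastoid LYMP2-018 cells, 2500/well, settled 5 hr at 37 C then exposed to compound 24 hr at 37 C; intracellular ATP measured by CellTiter-Glo luminescence. AC50 from Hill-equation concentration-response fits.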

Test [16] in a line: Cell Viability - LYMP2-020 (AID 986). Note: nearly all actives have a fitted effect of over 55% in size. The settings on record: series mostly up to 92.2 µM. In a few lines:
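Human lymphoblastoid LYMP2-020 cells (2500/well) preincubated 5 h at 37 C, then treated 24 h at 37 C. Viability measured as intracellular ATP by CellTiter-Glo luminescence after 30 min at room temperature; AC50 from Hill fits.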

A short description of test [17]: Cell Viability - LYMP2-022 (AID 987). Note: nearly all actives have a fitted effect of over 55% in size. Particulars: LYMP2-022 lymphoblastoid cell viability; series mostly up to 92.2 µM. The method in brief: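 LYMP2-022 lymphoblastoid cells (2500/well, complete medium) were treated with compounds for 24 hours at 37 C; intracellular ATP was then read by CellTiter-Glo luminescence after 30 min at room temperature. AC50 values were derived from Hill-equation fits.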

A short description of test [18]: Cell Viability - LYMP2-024 (AID 988). Note: nearly all actives have a fitted effect of over 60% in size. The settings on record: LYMP2-024 lymphoblastoid cell viability; series mostly up to 92.2 µM. The method in brief:
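Human lymphoblastoid LYMP2-024 cells (2500/well) rested 5 hr, then treated with compound for 24 hr at 37 C in complete medium. Viability was measured as intracellular ATP by CellTiter-Glo luminescence. AC50 values came from Hill-equation fits.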

Test [19] can be described thus: Cell Viability - LYMP2-026 (AID 989). Note: nearly all actives have a fitted effect of over 50% in size. The settings on record: LYMP2-026 lymphoblastoid cell viability, qHTS; series mostly up to 92.2 µM. The method in brief:
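Human lymphoblastoid LYMP2-026 cells, 2500/well, exposed to compound 24 h at 37 C in complete medium. Viability as intracellular ATP by CellTiter-Glo luminescence; AC50 from Hill fits of qHTS concentration-response.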

Test [20] in a line: Cell Viability - LYMP1-002 - Assay at 24 hr (AID 993). Particulars: LYMP1-002 lymphoblastoid cells viability; series mostly up to 92.2 µM. In a few lines:
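Human lymphoblastoid LYMP1-002 cells (2500/well) treated 24 h at 37 °C; viability as intracellular ATP by CellTiter-Glo luminescence. Tetraoctylammonium bromide as positive control; AC50 from Hill-equation fits of qHTS concentration-response.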

Inconclusive results are not listed. Activity calls are given as the source filed them. Calls come from the whole dose curve; as a rule, active = well fitted curve in the direction sought with a large enough effect; inconclusive = small, poorly fitted or top-dose-only effect, or another doubt; inactive = no such curve, though single readings can be large; an effect the other way counts as inactive or inconclusive.

Chain of Alpha-galactosidase A (Homo sapiens) (P06280 whole entry, looked up): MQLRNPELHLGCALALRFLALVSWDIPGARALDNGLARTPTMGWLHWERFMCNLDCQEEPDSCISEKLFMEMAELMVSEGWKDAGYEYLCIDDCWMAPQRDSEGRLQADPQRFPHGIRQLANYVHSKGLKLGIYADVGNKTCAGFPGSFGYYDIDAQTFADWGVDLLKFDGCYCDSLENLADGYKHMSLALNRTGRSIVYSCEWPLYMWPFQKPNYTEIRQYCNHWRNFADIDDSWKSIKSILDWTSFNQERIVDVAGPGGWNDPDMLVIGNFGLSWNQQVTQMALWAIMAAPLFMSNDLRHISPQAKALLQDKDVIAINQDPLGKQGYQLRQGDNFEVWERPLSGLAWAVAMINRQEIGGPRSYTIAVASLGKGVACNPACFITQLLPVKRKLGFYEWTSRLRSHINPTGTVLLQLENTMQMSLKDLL

Turning to `O=C(O)C1=CCNCC1`, the call in [1] was inactive.
Take `NC(=Nc1ccccc1)NC(=O)c1nc(Cl)c(N)nc1N`: the result in test [1] was inactive.
On the same count and under the same terms, for `CC(=O)NNC(=O)N1Cc2ccccc2Oc2ccc(Cl)cc21` the value was “inactive”; for `Cn1ccnc1`, “inactive”.
Still for that read-out and setting: for `O=c1oc(Cl)c(Cl)c2ccccc12` the value was “inactive”; for `COc1ccc(-c2ccc(N)[n+](CCCC(=O)O)n2)cc1`, “inactive”; for `O=c1[nH]c2cc(Cl)ccc2c(O)c1-c1ccc(Oc2ccccc2)cc1`, “inactive”.
For the compound `O=C1Nc2ccc(I)cc2/C1=C/c1cc(Br)c(O)c(Br)c1`, the call in test [1] was inactive.
With `S=C(S)N1CCCC1`, the call in test [1] was inactive.
On the same count and under the same terms, for `CCCn1c(=O)c2[nH]c(-c3ccc(S(=O)(=O)O)cc3)nc2n(CCC)c1=O` the value was “inactive”.
Take `NC(=O)c1ccccc1`: the compound was classed as inactive in [2], in test [3], in test [4], in test [5], in test [6] and in test [7]. Moreover, the compound was classed as inactive in test [8], in test [9], in test [10], in test [11], in [12] and in test [13]. For the same compound, the call in [14], in [15], in [16], in [17], in [18] and in test [19] was inactive. The call in [1] and in [20] was inactive.
In the case of `NC(=O)CNCCC(c1ccccc1)c1ccccc1`, the call in test [1] was inactive.
Consider `N=C(N)c1ccc(N)cc1`, for which the outcome in test [1] was inactive.
Take `CCCCCCCCCCCCCCC[C@H](O)[C@H](N)CO`: in test [1], the outcome was inactive.
On to `CCCOC(=O)c1c(-c2ccccc2)nc(CC)c(C(=O)SCC)c1CCC`, for which the compound was classed as inactive in test [1].
Turning to `C[C@H](NC(=O)/C(C#N)=C/c1ccc(O)c(O)c1)c1ccccc1`, the compound was classed as inactive in test [1].
As to `Nc1nc2[nH]c(=O)cnc2c(=O)[nH]1`, the compound was classed as inactive in test [1].
Turning to `NC1(C(=O)O)CC1`, in test [1], the outcome was inactive.
As to `O=C(O)C1CCNCC1`, the compound was classed as inactive in test [1].
The same measure, in the same setting: with `C=CC[C@H](N)C(=O)O` the entry was “inactive”.
`Nn1nnc2ccccc21`: in test [1], the result was inactive.
On the same count and under the same terms, with `Cc1nc(N=Nc2ccc(S(=O)(=O)O)cc2S(=O)(=O)O)c(COP(=O)(O)O)c(C=O)c1O` the entry was “inactive”.
In the case of `c1ccc2nc(C3=NCCN3)ccc2c1`, the compound was classed as inactive in [1].
On the same count and under the same terms, for `Cn1c(=O)[nH]c2ncn(C)c2c1=O` the value was “inactive”.
The same measure, in the same setting: for `N=C(N)c1ccc(OCCCCCOc2ccc(C(=N)N)cc2)cc1` (tested in a mixture with another compound) the value was “inactive”.
Consider `N#C/C(=C\c1ccc(O)c(O)c1)C(=O)NCCc1ccccc1`, for which the compound was called inactive in test [1].
As for `N[C@H](C(=O)O)c1cc(O)cc(O)c1`, in [1], the call was inactive.
For `Oc1ccc(Cn2cc[nH]c2=S)cc1`, the compound was classed as inactive in [1].
Turning to `O=C(O)C1=CC(=C(c2ccc(O)c(C(=O)O)c2)c2ccc(O)c(C(=O)O)c2)C=CC1=O`, the outcome in [1] was inactive.
Still for that read-out and setting: with `CNCCNS(=O)(=O)c1cccc2cnccc12` the entry was “inactive”.
As for `CC(=O)C(C)=O`, the compound was classed as inactive in test [2], in [3], in [4], in test [5], in test [6] and in [7]. For the same compound, the outcome in test [8], in [9], in test [10], in test [11], in test [12] and in [13] was inactive. For the same compound, the compound was classed as inactive in [14], in test [15], in [16], in test [17], in test [18] and in test [19]. The outcome in test [1] and in test [20] was inactive.
On to `NC/C=C\C(=O)O`, for which the result in test [1] was inactive.
Same read-out and setting: with `CCCCCCCC/C=C\CCCCCCCC(=O)NCCc1ccc(O)c(O)c1` the entry was “inactive”; with `CC[C@@H]1Cc2cc(O)ccc2C2=C1c1ccc(O)cc1C[C@H]2CC`, “inactive”.
The same measure, in the same setting: for `Nc1ccc2c3c(cccc13)C(=O)NC2=O` the value was “inactive”; for `CCN(CC)CCCCCCCCOC(=O)c1cc(OC)c(OC)c(OC)c1`, “inactive”; for `C#CCn1c(=O)c2c(ncn2C)n(C)c1=O`, “inactive”.
As for `NCCCNCCCCNCCCN`, the result in test [1] was inactive.
For `CC(C)(C)c1cc(/C=C(\C#N)C(N)=S)cc(C(C)(C)C)c1O`, in test [1], the call was inactive.

(Values after PubChem BioAssay (NCATS).)
